Source: PubChem BioAssay
Values joined by “and” are separate entries in the source; they are usually repeats but may differ in a detail not shown here. Equal entries are not always repeated. Results filed as inconclusive are left out. For part of these data: Results with a measured potency or affinity are listed apart. Active and inactive are the calls of the source. Unless noted, no rule for the calls is given here.

Key:
[1] = protection against mutant huntingtin cytotoxicity, PC12 cells, LDH release (AID 1610); settings: PC12 mutant huntingtin toxicity, final LDH at 4 uM, stronger effect = lower value
[2] = suppressors of polyQ aggregation in yeast, 75Q-TubU reporter (AID 1593); settings: Yeast 75Q polyglutamine aggregation reporter
[3] = rescue of polyQ-huntingtin neuronal dysfunction in worms, whole organism, C. elegans mechanosensory neurons, N-terminal huntingtin (AID 1599); settings: touch response, stronger effect = higher value
[4] = inhibitors of mitochondrial cytochrome c release, biochemical, purified mitochondria (AID 1603); settings: stronger effect = lower value;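 also: mouse liver mitochondria challenged with calcium chloride; signal normalized to the plate average as 100%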
[5] = inhibitors of polyQ protein aggregation (AID 1604); settings: polyglutamine-induced protein aggregation inhibition assay; stronger effect = higher value; tested at 2.5 µM
[6] = enhancers of glutamate uptake in motor neurons, MN-1 cell line (AID 1612); settings: MN-1 motor neuron cells, stronger effect = higher value;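 also: tested at 1 µM final; 0% = mean of DMSO vehicle wells on each plate; positive means more glutamate uptake than control and negative means less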
[7] = reducers of polyQ inclusions in PC12 cells, cell-based, NGF-treated PC12, GFPQ80 (AID 1614); settings: PC12 NGF-treated GFP-polyQ80 inclusion reduction;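 also: lower means fewer inclusions and 0 means no inclusions at all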
[8] = suppressors of polyglutamine aggregation in yeast, 75Q-TubH (AID 1616); settings: S. cerevisiae 75Q-TubH polyglutamine aggregation suppression; stronger effect = higher value
[9] = modifiers of HSF1 nuclear foci, imaging, Selleck Cancer Library (AID 1347162; in the data active = plate-normalised HSF1 focus index below about 0.46); settings: human cells, at 10 µM; SSMD: measured here: HSF1 foci SSMD mean; cell count: measured here: cell number; plate-normalised HSF1 focus index: stronger effect = lower value
[10] = Cy5 fluorescence interference with SSB-bound oligo, artefact control for HCV NS3 helicase inhibitor project, biochemical, NIH Clinical Collection, E. coli SSB (AID 743268)
[11] = tested on: Hepatitis C virus NS3 helicase; test: HCV NS3 helicase inhibitors, primary screen, biochemical, fluorescence polarization, NIH Clinical Collection (AID 743270); settings: NS3 helicase binding to Cy5-dT15 DNA, stronger effect = higher value, concentration not given here
[12] = molecular target: Single-stranded DNA-binding protein (Escherichia coli (strain K12)) (UniProt P0AGE0); test: E. coli SSB displacement from DNA, counter-screen for HCV NS3 helicase inhibitor project, biochemical, fluorescence polarization, NIH Clinical Collection (AID 743271; in the data active = inhibition above about 28%); settings: stronger effect = higher value, concentration not given here
[13] = fluorescence interference in NS3h assay format, artefact control for HCV NS3 helicase inhibitor project, biochemical, NIH Clinical Collection (AID 743272); settings: fluorescence interference counterscreen, stronger effect = lower value;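 also: HCV NS3 helicase with a Cy5 labelled single stranded DNA probe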
[14] = inhibitors of Cryptococcus chitosan production, flow cytometry, Cibacron Brilliant Red staining (AID 1347148); settings: Cryptococcus neoformans chitosan, stronger effect = lower value; at 10 µM unless noted;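 also: compound exposure lasted three days at 37 degrees C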

## O=C1C=CC(=C(c2ccc(O)cc2)c2ccc(O)cc2)C=C1
[1]
  normalised LDH release: 0.611

## CC(=O)c1c(O)c(C)c(O)c2c1OC1=CC(=O)C(C(C)=O)C(=O)C12C (stereo unspecified)
[1]
  normalised LDH release: 1.02

## O=C(O)c1cc(=O)c2ccccc2[nH]1
[2]
  score: 1.02
[3]
  rescue above control: 12.3
[4]
  cytochrome c release ratio: 0.92
[5]
  inhibition of aggregation: 69.7%
[6]
  glutamate uptake change: -1.73%
[7]
  inclusion score: 2
[8]
  aggregation suppression score: 0.981

## COC1=C(OC)C(=O)C(C/C=C(\C)CC/C=C(\C)CC/C=C(\C)CC/C=C(\C)CC/C=C(\C)CC/C=C(\C)CC/C=C(\C)CC/C=C(\C)CC/C=C(\C)CCC=C(C)C)=C(C)C1=O
[9]
  SSMD: 2.18
  cell count: 7460
  plate-normalised HSF1 focus index: 1.08 (inactive)

## CCCn1c(=O)c2[nH]c(C3CCCC3)nc2n(CCC)c1=O
[2]
  score: 1.24
[3]
  rescue above control: 18.1
[4]
  cytochrome c release ratio: 0.92
[5]
  inhibition of aggregation: 1.59%
[6]
  glutamate uptake change: -12.9%
[7]
  inclusion score: 2
[8]
  aggregation suppression score: 1.32

## O=C(O)c1c2ccccc2cc2ccccc12
[2]
  score: 0.43
[3]
  rescue above control: 12.4
[4]
  cytochrome c release ratio: 0.85
[5]
  inhibition of aggregation: 33.3%
[6]
  glutamate uptake change: 11%
[7]
  inclusion score: 2
[8]
  aggregation suppression score: 0.249

## CC(=O)[C@H]1CC[C@H]2[C@@H]3CCC4=CC(=O)CC[C@]4(C)[C@H]3CC[C@]12C
[10]
  fluorescence ratio: 0.96 (inactive)
[11]
  inhibition: -6.73% (inactive)
[12]
  inhibition: 1.44% (inactive)
[13]
  fluorescence ratio: 0.92 (inactive)

## O=C(O)C1=CCNCC1
[2]
  score: 1.62
[3]
  rescue above control: -1.41
[4]
  cytochrome c release ratio: 1.01
[5]
  inhibition of aggregation: 45.5%
[6]
  glutamate uptake change: 8.29%
[7]
  inclusion score: 2
[8]
  aggregation suppression score: 1.29

## NC(=NCc1ccccc1)NC(=O)c1nc(Cl)c(N)nc1N
[2]
  score: 1.09
[3]
  rescue above control: 5.46
[4]
  cytochrome c release ratio: 0.99
[5]
  inhibition of aggregation: 14.3%
[1]
  normalised LDH release: 1.01
[6]
  glutamate uptake change: 12.4%
[8]
  aggregation suppression score: 1.26
[14]
  fold fluorescence: 5.57 [at 156.4 µM] (inactive)

## CC(Oc1ccccc1)C(=O)N[C@@H]1C(=O)N2[C@@H]1SC(C)(C)[C@@H]2C(=O)O (stereo partly specified)
[2]
  score: 1.4
[3]
  rescue above control: -10.5
[4]
  cytochrome c release ratio: 1.15
[5]
  inhibition of aggregation: 78.9%
[6]
  glutamate uptake change: 10.6%
[7]
  inclusion score: 2
[8]
  aggregation suppression score: 1.29

## CCOc1ccc2c(c1)C(C)=CC(C)(C)N2
[2]
  score: 0.77
[3]
  rescue above control: 5.1
[4]
  cytochrome c release ratio: 0.79
[5]
  inhibition of aggregation: 25.8%
[1]
  normalised LDH release: 1.06
[6]
  glutamate uptake change: 23.6%
[8]
  aggregation suppression score: 0.616

## CC(=O)NCCc1c[nH]c2ccc(O)cc12
[2]
  score: 1.5
[3]
  rescue above control: 2.04
[4]
  cytochrome c release ratio: 0.84
[5]
  inhibition of aggregation: 31.4%
[6]
  glutamate uptake change: 0.88%
[7]
  inclusion score: 2
[8]
  aggregation suppression score: 1.34

## N[C@@H](Cc1c[nH]c2ccccc12)C(=O)O
[2]
  score: 1.61
[3]
  rescue above control: -5.37
[4]
  cytochrome c release ratio: 0.96
[5]
  inhibition of aggregation: 63.4%
[6]
  glutamate uptake change: -7.55%
[7]
  inclusion score: 2
[8]
  aggregation suppression score: 1.04

## CCCCC/C=C\C/C=C\C/C=C\C/C=C\CCCC(=O)O
[14]
  fold fluorescence: 5.45 (inactive)

## NCCCCCCNS(=O)(=O)c1cccc2c(Cl)cccc12
[2]
  score: 1.04 and 1.62 and 0.88
[3]
  rescue above control: 4.12 and -5.26 and -2.52
[4]
  cytochrome c release ratio: 1.16 and 0.95 and 1.09
[5]
  inhibition of aggregation: 51% and 55.6% and 36.6%
[6]
  glutamate uptake change: 18.7% and -10.2% and 14.1%
[7]
  inclusion score: 1
[8]
  aggregation suppression score: 0.802 and 0.897 and 0.965
[14]
  fold fluorescence: 9.13 [at 132.5 µM] (inactive)

## O=C(O)c1cc2cc(Cc3cccnc3)ccc2o1
[2]
  score: 1.36
[3]
  rescue above control: -5.98
[4]
  cytochrome c release ratio: 1.03
[5]
  inhibition of aggregation: 1.59%
[1]
  normalised LDH release: 1.48
[6]
  glutamate uptake change: -0.47%
[7]
  inclusion score: 2
[8]
  aggregation suppression score: 1.23

## C[C@@H]1O[C@@H](O[C@H]2[C@H](Oc3cc(O)c4c(c3)O[C@H](c3ccc(O)cc3)CC4=O)O[C@H](CO)[C@@H](O)[C@@H]2O)[C@H](O)[C@H](O)[C@H]1O
[2]
  score: 1.92
[4]
  cytochrome c release ratio: 1.05
[5]
  inhibition of aggregation: 82.5%
[6]
  glutamate uptake change: 6.96%
[7]
  inclusion score: 2
[8]
  aggregation suppression score: 1.02
